Our source for the growth inhibition, inhibition and outcome values is PubChem BioAssay.

Values without a mark were called inactive. For part of these data: Measured potencies and affinities stand elsewhere. Activity calls are given as the source filed them. Unless noted, no rule for the calls is given here.

Test [1] in a line: antimalarial activity against Dd2 strain (AID 2302;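 active = growth inhibition above 50% at the single 2 µM test dose, taken to imply half-maximal potency below 2 µM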;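 also: 0% = DMSO untreated growth and 100% = chloroquine plus artemisinin killed control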). The following applies: P. falciparum Dd2 in RBCs, LDH growth readout, 72 h; at 2 µM; hits give high values.
The nature of test [2]: human hepatoma cell viability loss – ATP luminescence, cytotoxicity control for P. falciparum antimalarial project, primary screen (AID 2303;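 active = inhibition above 50%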;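 also: 0% = DMSO wells and 100% = digitonin-killed cells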). The following applies: HepG2 viability, 24-48 h, at 10 µM, hits give high values.
For test [3], the target named is L-lactate dehydrogenase (Plasmodium falciparum (isolate CDC / Honduras)) (UniProt Q27743). The test is described as follows: PfLDH activity inhibition – cell lysate, 3D7 strain, counter-screen for P. falciparum growth inhibition project (AID 2304).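 Also: 0% = vehicle and 100% = reference inhibitor.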 As to conditions: P. falciparum 3D7 crude extract, LDH APAD/NBT absorbance; at 2 µM; hits give high values. In general terms: The purpose of a counterscreen is to sort out artefacts and off-target activity.
Sequence of L-lactate dehydrogenase (Plasmodium falciparum (isolate CDC / Honduras)) (Q27743 whole entry, looked up): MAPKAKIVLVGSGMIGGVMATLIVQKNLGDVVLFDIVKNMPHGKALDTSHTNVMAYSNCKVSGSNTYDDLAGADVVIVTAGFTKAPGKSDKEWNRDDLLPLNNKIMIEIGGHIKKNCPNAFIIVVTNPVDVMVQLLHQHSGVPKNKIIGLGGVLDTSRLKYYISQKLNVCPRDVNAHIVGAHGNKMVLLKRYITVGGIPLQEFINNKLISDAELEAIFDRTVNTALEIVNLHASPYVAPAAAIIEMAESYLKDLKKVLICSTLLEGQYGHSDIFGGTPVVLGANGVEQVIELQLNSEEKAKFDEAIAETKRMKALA

The nature of test [4]: inhibition of 3D7 malaria parasite growth – strain 3D7 (AID 2306).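 Also: 0% = DMSO wells and 100% = chloroquine plus artemisinin control wells.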 As to conditions: P. falciparum 3D7 erythrocytic growth, LDH absorbance, 72 h; at 2 µM; hits give high values.
The target of test [5] is Calcium-dependent protein kinase 1 (Plasmodium falciparum (isolate 3D7)) (UniProt P62344). The test is described as follows: PfCDPK1 kinase inhibitors, biochemical, TCAMS library (AID 1159585; cut-off not given, nearly all actives have IC50 up to about 0.98 µM;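 also: inhibitors leave more ATP so luminescence rises with inhibition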). As to conditions: recombinant PfCDPK1, Kinase-Glo ATP depletion luminescence. For orientation: In Kinase-Glo more light means more ATP remaining.
Sequence of Calcium-dependent protein kinase 1 (Plasmodium falciparum (isolate 3D7)) (P62344 whole entry, looked up): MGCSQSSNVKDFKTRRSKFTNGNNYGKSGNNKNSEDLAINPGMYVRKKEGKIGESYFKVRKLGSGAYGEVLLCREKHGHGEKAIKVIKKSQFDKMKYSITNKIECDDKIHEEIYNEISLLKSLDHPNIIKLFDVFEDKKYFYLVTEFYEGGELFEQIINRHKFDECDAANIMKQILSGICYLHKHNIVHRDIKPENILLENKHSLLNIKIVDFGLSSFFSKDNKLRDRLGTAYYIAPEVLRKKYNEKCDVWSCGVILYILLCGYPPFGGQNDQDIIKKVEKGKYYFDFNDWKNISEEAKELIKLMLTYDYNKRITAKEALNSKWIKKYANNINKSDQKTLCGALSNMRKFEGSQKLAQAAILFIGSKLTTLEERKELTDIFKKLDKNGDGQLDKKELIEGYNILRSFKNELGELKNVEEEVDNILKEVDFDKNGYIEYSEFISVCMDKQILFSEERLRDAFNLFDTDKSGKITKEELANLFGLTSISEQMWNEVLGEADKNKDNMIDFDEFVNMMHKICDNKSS
Test [6] concerns the target Plasmodium falciparum protein kinase 6 (PK6, PF3D7_1337100) (UniProt Q8IDW1). Description: PfPK6 kinase inhibitors, biochemical, TCAMS library (AID 1159586). The following applies: recombinant PfPK6, Kinase-Glo ATP depletion luminescence.
For test [7], the target named is Protein kinase 7 (PK7), Plasmodium falciparum 3D7 (PF3D7_0213400) (UniProt Q7YTF7). The test is described as follows: inhibition of Plasmodium PK7 catalytic activity – biochemical, TCAMS antimalarial set, Kinase-Glo luminescence (AID 1159587). As to conditions: recombinant PfPK7, Kinase-Glo ATP depletion luminescence.
Sequence of Protein kinase 7 (PK7), Plasmodium falciparum 3D7 (PF3D7_0213400) (Q7YTF7 1-343): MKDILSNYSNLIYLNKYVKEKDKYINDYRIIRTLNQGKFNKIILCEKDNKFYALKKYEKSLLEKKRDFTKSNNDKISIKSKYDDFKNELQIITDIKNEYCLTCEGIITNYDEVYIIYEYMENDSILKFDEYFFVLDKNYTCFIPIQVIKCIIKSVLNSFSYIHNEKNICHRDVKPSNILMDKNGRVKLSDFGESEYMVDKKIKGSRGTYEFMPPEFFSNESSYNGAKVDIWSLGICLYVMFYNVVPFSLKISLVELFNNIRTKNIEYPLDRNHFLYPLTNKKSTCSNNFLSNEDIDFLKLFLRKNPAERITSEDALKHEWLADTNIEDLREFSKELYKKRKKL
For test [8], the target named is Calcium-dependent protein kinase 4 (Plasmodium falciparum (isolate 3D7)) (UniProt Q8IBS5). The test is described as follows: PfCDPK4 kinase inhibitors, biochemical, TCAMS library (AID 1159588; cut-off not given, nearly all actives have IC50 up to about 0.91 µM). As to conditions: recombinant PfCDPK4, Kinase-Glo ATP depletion luminescence.
Sequence of Calcium-dependent protein kinase 4 (Plasmodium falciparum (isolate 3D7)) (Q8IBS5 whole entry, looked up): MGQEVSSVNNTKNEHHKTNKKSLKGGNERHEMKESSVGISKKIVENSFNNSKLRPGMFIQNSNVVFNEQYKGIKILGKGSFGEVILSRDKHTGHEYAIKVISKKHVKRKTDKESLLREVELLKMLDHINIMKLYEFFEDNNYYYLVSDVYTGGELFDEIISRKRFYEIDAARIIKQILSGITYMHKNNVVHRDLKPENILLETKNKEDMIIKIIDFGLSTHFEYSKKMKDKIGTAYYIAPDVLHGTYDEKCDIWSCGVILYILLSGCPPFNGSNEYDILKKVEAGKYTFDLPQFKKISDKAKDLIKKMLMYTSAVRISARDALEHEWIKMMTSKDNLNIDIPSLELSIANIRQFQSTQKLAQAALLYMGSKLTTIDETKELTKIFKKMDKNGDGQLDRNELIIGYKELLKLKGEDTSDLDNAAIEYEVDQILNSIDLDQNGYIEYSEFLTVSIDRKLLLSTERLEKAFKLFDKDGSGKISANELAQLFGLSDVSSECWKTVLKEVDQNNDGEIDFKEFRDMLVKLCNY

Sequence of Plasmodium falciparum protein kinase 6 (PK6, PF3D7_1337100) (Q8IDW1 1-305): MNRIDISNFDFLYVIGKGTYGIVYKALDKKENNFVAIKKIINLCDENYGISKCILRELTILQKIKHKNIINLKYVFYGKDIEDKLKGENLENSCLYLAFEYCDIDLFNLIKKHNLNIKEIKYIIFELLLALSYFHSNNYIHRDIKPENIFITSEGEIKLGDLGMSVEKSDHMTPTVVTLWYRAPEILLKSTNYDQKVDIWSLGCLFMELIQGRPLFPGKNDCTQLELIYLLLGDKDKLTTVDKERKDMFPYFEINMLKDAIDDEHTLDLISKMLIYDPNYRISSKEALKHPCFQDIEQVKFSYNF

Take `S=c1nc(-c2ccccc2)n2ccsc2n1`: the results for the growth inhibition in test [1] and in test [4] were 0% and 95% (active), respectively. The results for the inhibition in test [2] and in test [3] were 3% and -6%, respectively. The outcome in test [5], in test [6], in test [7] and in test [8] was inactive.

For `O=C(Nc1cccc(CN2CCCN(Cc3ccc(O)cc3)CC2)c1)c1ccc2ccccc2n1`, the growth inhibition is 22% in test [1] and 90% (active) in test [4]. In addition, the inhibition (usually the change of the read-out against control, counted positive when it falls) in test [2] is 13%; in test [3], -1%. The result in test [5], in test [6], in test [7] and in test [8] was inactive.

Consider `O=[N+]([O-])c1cccc(-c2nc(-c3ccc(Br)cc3)[nH]c2-c2ccc(Br)cc2)c1`, for which the growth inhibition in test [1] is 44%; in test [4] it was 99% (active). The inhibition is 6% in test [2] and 2% in test [3]. For the same molecule, the result in test [5], in test [6], in test [7] and in test [8] was inactive.

For `COc1ccc(CNC2Cc3ccccc3C2)cc1-c1ccc(S(=O)(=O)NCCc2ccccn2)s1`, the growth inhibition was 22% in test [1] and 92% (active) in test [4]. Also, the inhibition is 11% in test [2] and 0% in test [3]. Besides, the outcome in test [5], in test [6], in test [7] and in test [8] was inactive.

`N#Cc1ccc(-c2ccc(C(=O)NCCCCN3CCC(c4ccc5c(c4OCC(N)=O)CCCC5)CC3)nc2)cc1`: the growth inhibition in test [1] is 97% (active); in test [4], 100% (active). The inhibition in test [2] is 21%; in test [3], -4%. Moreover, the outcome in test [5], in test [6], in test [7] and in test [8] was inactive.

Regarding `Cc1cccc2[nH]c(-c3ccc(-c4cccc(NC(=O)NCc5cccc(F)c5)c4)s3)nc12`, the growth inhibition in test [1] is 8%; in test [4], 88% (active). Further, the inhibition in test [2] is 24%; in test [3], -2%. Also, the outcome in test [5], in test [6], in test [7] and in test [8] was inactive.

Take `O=C(Cn1c(SCc2cccc(F)c2F)cc(=O)c2ccccc21)N(CCN1CCCCC1)Cc1ccc(-c2ccc(C(F)(F)F)cc2)cc1`: the growth inhibition is 82% (active) in test [1] and 99% (active) in test [4]. Moreover, the inhibition in test [2] was 41%; in test [3] it was -1%. In addition, the outcome in test [5], in test [6], in test [7] and in test [8] was inactive.

For the molecule `COc1ccc(CNc2ccc3nc(N)nc(N)c3c2)cc1`, the growth inhibition is 84% (active) in test [1] and 99% (active) in test [4]. Moreover, the inhibition in test [2] is 39%; in test [3] it was -4%. In addition, the result in test [5], in test [6], in test [7] and in test [8] was inactive.

For the molecule `CCCNC(=O)C1Cc2c([nH]c3ccc(Br)cc23)C2(CCN(CCc3ccccc3)CC2)N1` (centres undefined), the results for the growth inhibition in test [1] and in test [4] were 49% and 99% (active), respectively. The inhibition in test [2] was 16%; in test [3], -8%. Further, the outcome in test [5], in test [6], in test [7] and in test [8] was inactive.

`N=C(N)c1cccc(OCCCOc2cccc(NC(=O)Nc3ccc([N+](=O)[O-])cc3)c2)c1`: the growth inhibition in test [1] is 22%; in test [4], 98% (active). For the same molecule, the values for the inhibition in test [2] and in test [3] were 16% and 3%, respectively. Moreover, the result in test [5], in test [6], in test [7] and in test [8] was inactive.

On to `CCOc1cc(C(=O)NCc2cc(Cl)cc(Cl)c2)ccc1-c1nc2ccc(Cl)cc2[nH]1`, for which the growth inhibition was 5% in test [1] and 101% (active) in test [4]. Besides, the inhibition in test [2] was 1%; in test [3], -3%. For the same molecule, the result in test [5], in test [6], in test [7] and in test [8] was inactive.

Turning to `CCCC(=O)Nc1ccc(OCCCN(Cc2cccc(C(F)(F)F)c2)c2ccc(C#N)c(C(F)(F)F)c2)cc1`, the results for the growth inhibition in test [1] and in test [4] were 89% (active) and 90% (active), respectively. Also, the inhibition in test [2] was -12%; in test [3], -5%. Also, the result in test [5], in test [6], in test [7] and in test [8] was inactive.

In the case of `O=C(CCC1CCCCC1=O)c1ccccc1` (centres undefined), the figures for the growth inhibition in test [1] and in test [4] were 3% and 91% (active), respectively. Further, the inhibition is 0% in test [2] and -4% in test [3]. Moreover, the result in test [5], in test [6], in test [7] and in test [8] was inactive.

As for `CC(O)C1CCCCN1C(=O)c1cccc(-c2cccc(-c3nc4ccccc4[nH]3)c2)c1` (centres undefined), the results for the growth inhibition in test [1] and in test [4] were 76% (active) and 99% (active), respectively. Also, the inhibition is 20% in test [2] and -4% in test [3]. Moreover, the outcome in test [5], in test [6], in test [7] and in test [8] was inactive.

In the case of `NCC1CCCN1Cc1cccc(-c2ccc(-c3nc4ccccc4[nH]3)s2)c1` (centres undefined), the growth inhibition was 66% (active) in test [1] and 99% (active) in test [4]. Moreover, the inhibition is 16% in test [2] and 3% in test [3]. Besides, the outcome in test [5], in test [6], in test [7] and in test [8] was inactive.

As for `Cc1noc(C)c1-c1cccc(CNCc2cccc(-c3ccc(-c4nc5c(C)cccc5[nH]4)cc3)c2)c1`, the growth inhibition is 69% (active) in test [1] and 103% (active) in test [4]. For the same molecule, the inhibition was 24% in test [2] and 6% in test [3]. For the same molecule, the result in test [5], in test [6], in test [7] and in test [8] was inactive.

Take `COc1cc2nc(N3CCN(C(=O)c4ccc(N(C(=O)OC(C)(C)C)C(=O)OC(C)(C)C)cc4)CC3)nc(N)c2cc1OC`: the growth inhibition was 19% in test [1] and 96% (active) in test [4]. The inhibition in test [2] is 12%; in test [3] it was 1%. Further, the result in test [5], in test [6], in test [7] and in test [8] was inactive.

In the case of `Cc1ccc(-c2ccn(Cc3cccc(OCc4ccccc4)c3)n2)cn1` (tested in a mixture with another compound), the figures for the growth inhibition in test [1] and in test [4] were 64% (active) and 82% (active), respectively. Also, the values for the inhibition in test [2] and in test [3] were -4% and 0%, respectively. Moreover, the result in test [5], in test [6], in test [7] and in test [8] was inactive.
